Data published in PubChem BioAssay (NCI).
Several values for one entry are separate records, joined by “and”; a condition that tells them apart may be missing. Identical values can stand only once. Compounds without any hit were thinned out: in the full panel of roughly 83,000, 20% have a hit.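 Plates (96-well) were seeded with cells, treated with compound at one concentration, and incubated for 48 hours before percent growth was determined.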 Activity calls are given as the source filed them. Rule for the calls: active = growth percent below 10; inactive = the rest.

Key:
Test in all cases: NCI-60 one-dose screen, 48 h (100 = growth as untreated, 0 = no growth, -100 = all killed)
Conditions in all cases: 10 µM unless noted
NCI-H23 lung = test system: NCI-H23 lung
NCI-H226 lung = test system: NCI-H226 lung
HOP-62 NSCLC = test system: HOP-62 NSCLC
NCI-H460 lung = test system: NCI-H460 lung
HOP-92 NSCLC = test system: HOP-92 NSCLC
NCI-H522 lung = test system: NCI-H522 lung
A549/ATCC NSCLC = test system: A549/ATCC NSCLC
786-0 renal = test system: 786-0 renal
COLO 205 colon = test system: COLO 205 colon
DU-145 prostate = test system: DU-145 prostate
K-562 leukemia = test system: K-562 leukemia
MALME-3M melanoma = test system: MALME-3M melanoma
MDA-MB-231 breast = test system: MDA-MB-231 breast
RXF 393 renal = test system: RXF 393 renal
SF-268 CNS = test system: SF-268 CNS
SF-295 CNS = test system: SF-295 CNS
SF-539 CNS = test system: SF-539 CNS
UACC-257 melanoma = test system: UACC-257 melanoma
M14 melanoma = test system: M14 melanoma

Compound	growth (NCI-H23 lung)	growth (NCI-H226 lung)	growth (HOP-62 NSCLC)	growth (NCI-H460 lung)	growth (HOP-92 NSCLC)	growth (NCI-H522 lung)	growth (A549/ATCC NSCLC)	growth (786-0 renal)	growth (COLO 205 colon)	growth (DU-145 prostate)	growth (K-562 leukemia)	growth (MALME-3M melanoma)	growth (MDA-MB-231 breast)	growth (RXF 393 renal)	growth (SF-268 CNS)	growth (SF-295 CNS)	growth (SF-539 CNS)	growth (UACC-257 melanoma)	growth (M14 melanoma)
CC(C)(C)C1=CC(=O)C(C(C)(C)C)=CC1=O	84.3% (inactive) and 103% (inactive)	90.3% (inactive) and 102% (inactive)	90.2% (inactive) and 97.8% (inactive)	99.7% (inactive)	83.8% (inactive) and 100% (inactive)	82.5% (inactive) and 88.9% (inactive)	98.5% (inactive) and 91% (inactive)	93.3% (inactive) and 105% (inactive)	116% (inactive)	120% (inactive) and 98.9% (inactive)	105% (inactive) and 107% (inactive)	94.5% (inactive) and 107% (inactive)	107% (inactive) and 109% (inactive)	90.2% (inactive) and 105% (inactive)	108% (inactive) and 94.3% (inactive)	99.6% (inactive) and 104% (inactive)	87.3% (inactive) and 108% (inactive)	90.5% (inactive) and 85% (inactive)	105% (inactive)
CC1OS(=O)OC1C (stereo unspecified)	101% (inactive) and 95.8% (inactive)	103% (inactive) and 101% (inactive)	–	104% (inactive) and 102% (inactive)	114% (inactive) and 96.3% (inactive)	68.9% (inactive) and 94.9% (inactive)	97.9% (inactive) and 104% (inactive)	103% (inactive) and 105% (inactive)	112% (inactive) and 102% (inactive)	113% (inactive) and 102% (inactive)	82.6% (inactive) and 110% (inactive)	107% (inactive) and 91% (inactive)	109% (inactive)	99.4% (inactive) and 104% (inactive)	110% (inactive)	100% (inactive)	97.4% (inactive) and 99.1% (inactive)	99.8% (inactive) and 94.2% (inactive)	99.1% (inactive) and 102% (inactive)
O=[N+]([O-])c1cccc2ccc(N/N=C/c3ccccc3O)nc12	72.4% (inactive) and 98.3% (inactive)	83.4% (inactive) and 99.5% (inactive)	85% (inactive) and 97.9% (inactive)	91.9% (inactive) and 98.4% (inactive)	67.7% (inactive) and 77.7% (inactive)	78.6% (inactive) and 89.2% (inactive)	97.3% (inactive) and 90.9% (inactive)	102% (inactive) and 85.9% (inactive)	68.1% (inactive) and 111% (inactive)	88.7% (inactive) and 107% (inactive)	19.9% (inactive) and 49.1% (inactive)	96.2% (inactive) and 100% (inactive)	72.6% (inactive) and 84.5% (inactive)	84.6% (inactive)	106% (inactive) and 99.2% (inactive)	104% (inactive) and 102% (inactive)	90.9% (inactive) and 101% (inactive)	92.1% (inactive) and 85.4% (inactive)	88.9% (inactive) and 107% (inactive)
Cc1cc(-c2ccc(N=Nc3c(C)nn(-c4ccc(S(=O)(=O)O)cc4)c3O)c(C)c2)ccc1N=Nc1ccc(O)c(C(=O)O)c1	99.1% (inactive)	82.2% (inactive)	87.7% (inactive)	109% (inactive)	109% (inactive)	87.9% (inactive)	104% (inactive)	103% (inactive)	94% (inactive)	108% (inactive)	104% (inactive)	111% (inactive)	97.2% (inactive)	113% (inactive)	97.6% (inactive)	93.4% (inactive)	101% (inactive)	101% (inactive)	107% (inactive)
CCOCCC(=O)O	110% (inactive)	99.4% (inactive)	–	102% (inactive)	80.5% (inactive)	102% (inactive)	115% (inactive)	103% (inactive)	110% (inactive)	121% (inactive)	108% (inactive)	116% (inactive)	105% (inactive)	108% (inactive)	112% (inactive)	102% (inactive)	102% (inactive)	114% (inactive)	102% (inactive)
O=c1[nH]c(=O)n(C2OC(CO)C(O)C2O)cc1I (stereo unspecified)	104% (inactive) and 108% (inactive)	91.8% (inactive) and 117% (inactive)	101% (inactive) and 96.4% (inactive)	116% (inactive) and 125% (inactive)	77.7% (inactive)	80.5% (inactive) and 112% (inactive)	96.3% (inactive) and 100% (inactive)	105% (inactive) and 108% (inactive)	114% (inactive) and 102% (inactive)	117% (inactive) and 112% (inactive)	95.1% (inactive) and 128% (inactive)	100% (inactive) and 107% (inactive)	109% (inactive) and 111% (inactive)	114% (inactive) and 123% (inactive)	102% (inactive) and 112% (inactive)	125% (inactive) and 102% (inactive)	105% (inactive) and 102% (inactive)	97.3% (inactive) and 101% (inactive)	104% (inactive) and 90.5% (inactive)
COc1ccccc1OCC(O)CO (stereo unspecified)	106% (inactive) and 103% (inactive)	102% (inactive) and 94.6% (inactive)	96.8% (inactive) and 121% (inactive)	105% (inactive) and 113% (inactive)	90% (inactive)	98.6% (inactive) and 106% (inactive)	96.6% (inactive)	97.6% (inactive) and 102% (inactive)	116% (inactive)	115% (inactive) and 123% (inactive)	118% (inactive) and 87.4% (inactive)	110% (inactive) and 105% (inactive)	114% (inactive) and 111% (inactive)	110% (inactive) and 111% (inactive)	100% (inactive) and 114% (inactive)	3.64% (active) and 96.5% (inactive)	92.3% (inactive) and 121% (inactive)	102% (inactive) and 105% (inactive)	104% (inactive) and 106% (inactive)
CCOC(=N)c1ccc(C(=N)OCC)cc1	101% (inactive)	100% (inactive)	84.2% (inactive)	111% (inactive)	93% (inactive)	97.3% (inactive)	99.7% (inactive)	86.8% (inactive)	103% (inactive)	103% (inactive)	98.7% (inactive)	106% (inactive)	96.3% (inactive)	112% (inactive)	98.4% (inactive)	91.6% (inactive)	98.1% (inactive)	102% (inactive)	104% (inactive)
O=C1C(=O)c2ccccc2C(O)=C1CC=C(Cl)Cl	67.6% (inactive) and 71.5% (inactive)	73.4% (inactive) and 63.5% (inactive)	50.9% (inactive) and 61.3% (inactive)	17.1% (inactive) and 17.9% (inactive)	36.4% (inactive) and 87.3% (inactive)	43.7% (inactive) and 42.1% (inactive)	56% (inactive) and 44.5% (inactive)	39.5% (inactive) and 60% (inactive)	57.1% (inactive) and 57.7% (inactive)	68% (inactive) and 63.4% (inactive)	31% (inactive) and 33% (inactive)	68.5% (inactive) and 69.2% (inactive)	72.8% (inactive) and 71.8% (inactive)	51.8% (inactive) and 71.7% (inactive)	45.2% (inactive) and 53.9% (inactive)	38.5% (inactive) and 14.4% (inactive)	44.7% (inactive) and 55.6% (inactive)	43.2% (inactive) and 74.3% (inactive)	57.3% (inactive) and 69% (inactive)
NCCCCCC(=O)O	97.6% (inactive) and 104% (inactive) and 92.2% (inactive)	101% (inactive) [middle of 4 runs]	99.7% (inactive) and 105% (inactive) and 97.7% (inactive)	–	97.2% (inactive) and 90.1% (inactive)	100% (inactive) [middle of 4 runs]	94.1% (inactive) and 100% (inactive) and 99.7% (inactive)	107% (inactive) [middle of 4 runs]	114% (inactive) and 104% (inactive) and 95.2% (inactive)	124% (inactive) [middle of 4 runs]	112% (inactive) [middle of 4 runs]	–	112% (inactive) and 105% (inactive) and 109% (inactive)	110% (inactive) and 113% (inactive) and 127% (inactive)	–	104% (inactive) [middle of 4 runs]	101% (inactive) [middle of 4 runs]	102% (inactive) and 96.4% (inactive) and 105% (inactive)	106% (inactive) [middle of 4 runs]
Cc1cc(O)c(C(C)C)cc1N=O	95.4% (inactive) and 111% (inactive)	99.6% (inactive) and 108% (inactive)	103% (inactive) and 99.4% (inactive)	115% (inactive)	79.7% (inactive)	93.8% (inactive) and 74.7% (inactive)	106% (inactive) and 99.9% (inactive)	98.6% (inactive) and 103% (inactive)	106% (inactive) and 112% (inactive)	108% (inactive) and 104% (inactive)	99.6% (inactive)	113% (inactive) and 108% (inactive)	83.3% (inactive) and 100% (inactive)	112% (inactive) and 113% (inactive)	99.7% (inactive) and 96.1% (inactive)	98.8% (inactive) and 121% (inactive)	98.7% (inactive) and 101% (inactive)	103% (inactive) and 97.1% (inactive)	104% (inactive)
O=P(O)(O)OC1C(OP(=O)(O)O)C(OP(=O)(O)O)C(OP(=O)(O)O)C(OP(=O)(O)O)C1OP(=O)(O)O.[Cu+2] (stereo unspecified)	93.3% (inactive)	98.8% (inactive)	–	84.2% (inactive)	106% (inactive)	101% (inactive)	64.1% (inactive)	114% (inactive)	111% (inactive)	104% (inactive)	94.7% (inactive)	93.4% (inactive)	80.7% (inactive)	125% (inactive)	125% (inactive)	91% (inactive)	72% (inactive)	80.2% (inactive)	–
